Assay results published in PubChem BioAssay (NCI).
The panel holds about 79,000 compounds, 15% with a hit somewhere; the sample as a whole holds those more often. Activity calls are given as the source filed them. Cut-off read from the data, not from the text of the source: active = growth inhibition above about 70%; inactive = the rest.

Legend:
[1] = NCI Yeast Anticancer Drug Screen. Data for the rad50 strain (AID 155);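 note: 0% = growth of vehicle-only cultures of the same strain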; conditions: S. cerevisiae rad50 strain growth inhibition, hits give high values
Summary of the method: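 Inhibition values express reduced yeast growth in compound-treated cultures relative to vehicle-treated controls.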

[2] = NCI Yeast Anticancer Drug Screen. Data for the mec2-1 strain (AID 157); conditions: S. cerevisiae mec2-1 strain, hits give high values
Summary of the method: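 Mutant yeast (mec2-1) grown with compound; growth inhibition relative to vehicle control reported.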

[3] = NCI Yeast Anticancer Drug Screen. Data for the sgs1 mgt1 strain (AID 161);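 note: 0% = growth of cultures given vehicle only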; conditions: S. cerevisiae sgs1 mgt1 strain, hits give high values
Summary of the method: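 This yeast growth screen uses a strain with defined DNA-repair lesions; compound-treated growth is compared with vehicle-treated growth.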

[4] = NCI Yeast Anticancer Drug Screen. Data for the cln2 rad14 strain (AID 165);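 note: 0% = growth equal to vehicle treated cultures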; conditions: S. cerevisiae cln2 rad14 strain, hits give high values
Summary of the method: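 Readout is yeast growth inhibition versus vehicle-treated controls, using a strain with cln2 and rad14 alterations exposed to compound.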

[5] = NCI Yeast Anticancer Drug Screen. Data for the bub3 strain (AID 167); conditions: S. cerevisiae bub3 mutant strain, hits give high values
Summary of the method: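 Steps: expose the mutant yeast strain to compound; grow alongside vehicle-treated cultures; measure growth; express inhibition against the vehicle cultures.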

[6] = NCI Yeast Anticancer Drug Screen. Data for the mlh1 rad18 strain (AID 175); conditions: S. cerevisiae mlh1 rad18 strain growth inhibition, hits give high values
Summary of the method: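 Genetically defined yeast (DNA repair-deficient) exposed to compounds; growth inhibition determined relative to vehicle.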

[7] = at 5.0 µM (retest, dose inferred, filed as 0.5)
[8] = at 50.0 µM (retest, dose inferred, filed as 5.0)

Measured: growth inhibition

O=C(O)C(F)(F)F.[Ag]
active: [1]; [7] 99% | [1]; [8] 98% | [1]; at 50.0 µM 98.1% | [2]; [7] 100% | [2]; [8] 99% | [2]; at 50.0 µM 99.2% | [3]; [7] 99% | [3]; [8] 99% | [3]; at 50.0 µM 99.1% | [4]; [7] 99% | [4]; [8] 99% | [4]; at 50.0 µM 98.7% | [5]; [7] 99% | [5]; [8] 98% | [5]; at 50.0 µM 98.5% | [6]; [7] 99% | [6]; [8] 99% | [6]; at 50.0 µM 97.6%

O=c1cccc(C2CC(CO)C3CCCCN3C2)[nH]1 (stereo not drawn)
inactive: [1]; [7] 1% | [1]; [8] -1% | [1]; at 50.0 µM 69.3% | [2]; [7] 1% | [2]; [8] -2% | [3]; [7] 2% | [3]; [8] 1% | [3]; at 50.0 µM 57.5% | [4]; [7] -8% | [4]; [8] -12% | [4]; at 50.0 µM 37.3% | [5]; [7] 3% | [5]; [8] 2% | [5]; at 50.0 µM 53.2% | [6]; [7] -2% | [6]; [8] -3% | [6]; at 50.0 µM -50.8%
active: [2]; at 50.0 µM 91.8%

CCC[CH2][Sn]1([CH2]CCC)[O]C(=O)CN=Cc2ccccc2[O]1
active: [1]; [7] 88% | [1]; [8] 88% | [1]; at 50.0 µM 88.5% | [2]; [7] 92% | [2]; [8] 92% | [2]; at 50.0 µM 92% | [3]; [7] 85% | [3]; [8] 85% | [3]; at 50.0 µM 90% | [4]; [7] 91% | [4]; [8] 91% | [4]; at 50.0 µM 90.8% | [5]; [7] 90% | [5]; [8] 90% | [5]; at 50.0 µM 89.9%

O=C1CCC(=O)N1SC(Cl)(Cl)Cl
active: [1]; at 50.0 µM 99.7% | [2]; at 50.0 µM 99.7% | [3]; at 50.0 µM 99.7% | [4]; at 50.0 µM 99% | [5]; at 50.0 µM 99.5% | [6]; at 50.0 µM 99.5%
inactive: [1]; [7] 21% | [1]; [8] 26% | [2]; [7] 20% | [2]; [8] 4% | [3]; [7] 7% | [3]; [8] 6% | [4]; [7] -11% | [4]; [8] -13% | [5]; [7] -12% | [5]; [8] 2% | [6]; [7] 2% | [6]; [8] 18%

CN(C)c1ncnc2c1ncn2C1OC(CO)C2NP(=O)(N(CCCl)CCCl)OC21 (stereo not drawn)
inactive: [1]; [7] 1% | [2]; [7] -3% | [2]; [8] 24% | [2]; at 50.0 µM -1.35% | [3]; [7] -3% | [3]; [8] 63% | [4]; [7] 8% | [4]; [8] 5% | [4]; at 50.0 µM 13.6% | [5]; [7] 0% | [5]; [8] 48% | [5]; at 50.0 µM 12.6% | [6]; [7] -17% | [6]; [8] 23% | [6]; at 50.0 µM 28.4%
active: [1]; [8] 80% | [1]; at 50.0 µM 87.9% | [3]; at 50.0 µM 71.2%

CCCNC1=C(C)C(=O)C2=C(C1=O)[C@H](COC(N)=O)[C@]1(OC)[C@@H]3N[C@@H]3CN21
inactive: [1]; [7] 15% | [1]; [8] 66% | [1]; at 50.0 µM 36.8% | [2]; [7] 15% | [2]; at 50.0 µM 38.9% | [3]; [7] 11% | [3]; [8] 64% | [3]; at 50.0 µM 39.6% | [4]; [7] 5% | [4]; at 50.0 µM 51.7% | [5]; [7] 2% | [5]; [8] 37% | [5]; at 50.0 µM 9.7%
active: [2]; [8] 76% | [4]; [8] 79%

O=[N+]([O-])c1ccc([N+](=O)[O-])c2ccccc12
inactive: [1]; [7] 37% | [2]; [7] 47% | [2]; at 50.0 µM 61.7% | [3]; [7] 61% | [4]; at 50.0 µM 67.9% | [5]; [7] 45%
active: [1]; [8] 99% | [1]; at 50.0 µM 86.5% | [2]; [8] 99% | [3]; [8] 97% | [3]; at 50.0 µM 91.1% | [4]; [7] 82% | [4]; [8] 97% | [5]; [8] 95% | [5]; at 50.0 µM 85.7%

O=C1C=CC(=O)C(Cl)=C1
active: [1]; [8] 96% | [1]; at 50.0 µM 92.2% | [2]; [8] 73% | [2]; at 50.0 µM 96% | [3]; [8] 98% | [3]; at 50.0 µM 96.2% | [4]; at 50.0 µM 91.4% | [5]; [8] 97% | [5]; at 50.0 µM 95%
inactive: [1]; [7] 10% | [2]; [7] 3% | [3]; [7] 10% | [4]; [7] 6% | [4]; [8] 56% | [5]; [7] 16%

C[C@]12CC[C@H](OC3OC(CO)C(O)C(O)C3O)C[C@H]1CC[C@@H]1[C@@H]2CC[C@]2(C)[C@@H](C3=CCOC3=O)CC[C@]12O (stereo partly drawn)
inactive: [1]; [7] 7% | [1]; [8] 4% | [1]; at 50.0 µM -11.2% | [2]; [7] 6% | [2]; [8] -2% | [2]; at 50.0 µM -6.9% | [3]; [7] -17% | [3]; [8] -2% | [3]; at 50.0 µM 6.4% | [4]; [7] -11% | [4]; [8] -35% | [4]; at 50.0 µM 13.1% | [5]; [7] -22% | [5]; [8] 7% | [5]; at 50.0 µM -38.5% | [6]; [7] 6% | [6]; [8] 21% | [6]; at 50.0 µM 49.6%

O=[N+]([O-])c1ccc(Br)c([N+](=O)[O-])c1
active: [1]; [7] 83% | [1]; [8] 98% | [1]; at 50.0 µM 99% | [2]; [8] 99% | [2]; at 50.0 µM 99.4% | [3]; [8] 98% | [3]; at 50.0 µM 99.2% | [4]; [8] 98% | [4]; at 50.0 µM 98.3% | [5]; [8] 98% | [5]; at 50.0 µM 98.9% | [6]; [8] 98% | [6]; at 50.0 µM 99.2%
inactive: [2]; [7] 7% | [3]; [7] 8% | [4]; [7] -6% | [5]; [7] -15% | [6]; [7] 17%
